The list is not random: actives were taken first. Their share in the collection is about 10%.
BAZ2B inh: blocks human BAZ2B | AlphaScreen BAZ2B-H3K14Ac peptide displacement | Q9UIF8 | Potency, µM (series often up to 114 µM), usual class: inhibitors | 360,000 compounds, 4.4% hits | AID 504333; also: nearly all actives have a fitted effect of over 60% in size
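BAZ2B (50 nM) with biotin-H3(5-23)K14Ac peptide (50 nM) in PBS pH 7.4, 0.01% Tween-20, preformed 30 min, then compound 30 min at room temperature; top concentration 110uM. AlphaScreen streptavidin donor/nickel chelate acceptor beads (10 ug/mL final), 20 min dark, signal read.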
G9a inh: inhibitors of human histone lysine methyltransferase G9a | Q96KQ7 | G9a H3K9 monomethylation, AlphaScreen, 2 h | Potency, µM (top dose mostly 102 µM), hits mostly inhibitors | 350,000 compounds, 8.8% hits; also: nearly all actives have a fitted effect of over 75% in size
Target sequence (Q96KQ7 913-1193 limits assumed): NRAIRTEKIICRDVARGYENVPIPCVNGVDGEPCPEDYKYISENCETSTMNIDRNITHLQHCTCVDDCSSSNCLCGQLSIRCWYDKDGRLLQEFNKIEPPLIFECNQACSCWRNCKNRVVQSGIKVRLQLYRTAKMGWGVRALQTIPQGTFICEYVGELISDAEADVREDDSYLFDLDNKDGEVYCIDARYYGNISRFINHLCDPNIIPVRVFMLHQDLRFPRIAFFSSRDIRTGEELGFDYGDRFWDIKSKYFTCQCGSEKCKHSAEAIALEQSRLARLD
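Compounds were preincubated with 20 nM G9a for 15 min, after which biotinylated H3K9 peptide (500 nM) and SAM (20 uM) started a 2 h room-temperature reaction. Monomethylated product was quantified by antibody-based AlphaScreen chemiluminescence.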
JMJD2A Tudor: JMJD2A Tudor domain (human) inhibition. AID 504339. Potency, µM (top dose mostly 114 µM), actives largely listed as inhibitors. AlphaScreen JMJD2A-Tudor / H3K4me3 peptide binding. 390,000 compounds, 4.4% hits; also: nearly all actives have a fitted effect of over 50% in size
HP1b chromo inh: blocks HP1-beta chromodomain binding to methylated histone tails; Potency, µM (series often up to 114 µM), actives largely listed as inhibitors; P83916; 390,000 compounds, 0.56% hits; AID 540317; AlphaScreen HP1-beta / biotin-H3K9me3 peptide binding; also: nearly all actives have a fitted effect of over 70% in size
Target sequence (P83916 whole entry, looked up): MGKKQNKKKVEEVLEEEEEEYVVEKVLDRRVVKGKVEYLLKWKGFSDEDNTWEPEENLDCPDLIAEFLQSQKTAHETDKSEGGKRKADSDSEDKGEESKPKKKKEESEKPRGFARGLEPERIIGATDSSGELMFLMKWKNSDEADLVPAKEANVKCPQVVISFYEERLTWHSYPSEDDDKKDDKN
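Compound inhibition of the preformed complex between 50 nM HP1-beta and 50 nM biotinylated H3K9me3 peptide was read by AlphaScreen. Buffer was PBS pH 7.4 with 0.01% Tween-20. Incubations ran 30 min at room temperature, with 10 ug/mL donor/acceptor beads.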
GLS inhibitor: inhibitors of human glutaminase (GLS); GLS enzymatic activity, qHTS titration; Potency, µM (highest dose often 45.5 µM), usual class: inhibitors; 410,000 compounds, 0.21% hits; AID 624170
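hKGA in 45 mM KH2PO4 pH 8.2, 0.02% Tween-20 with pin-transferred compounds; 1 mM L-glutamine (stock) plus glutamate oxidase/HRP/Amplex Red coupling added. Fluorescence read initially and after 30 min at RT.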
Large screens that a line does not name were inactive. Calls follow the shape of the dose curve; as a rule, active = well fitted curve in the direction sought with a large enough effect; inconclusive = small, poorly fitted or top-dose-only effect, or another doubt; inactive = no such curve, though single readings can be large; an effect the other way counts as inactive or inconclusive.

CN1c2ccccc2-c2nc3ccccc3n2C1c1ccncc1 (stereo not drawn)	none
O=C(NCc1ccco1)c1ccc2sc([C@H]3C[C@H](O)[C@@H](CO)O3)nc2c1	none (no result: BAZ2B inh, G9a inh, JMJD2A Tudor, HP1b chromo inh)
COc1ccc(-c2n[nH]c3c2cnc2ccc(F)cc23)cc1	none
COc1ccccc1NC(=O)CSc1oc(-c2cccs2)nc1S(=O)(=O)c1ccccc1	G9a inh inconclusive
COc1cc(OC)cc(-c2nc3ccccc3c(=O)n2OC(=O)c2ccc(Br)cc2)c1	BAZ2B inh inconclusive, G9a inh inconclusive, JMJD2A Tudor 20µM
COc1ccc(NC(=O)c2oc3ccccc3c2NC(=O)C23CC4CC(CC(C4)C2)C3)cc1	none
O=C(CNC1CCCCCC1)Nc1ccc(N2CCCC2)cc1	BAZ2B inh inconclusive, G9a inh 28µM (no result: JMJD2A Tudor, HP1b chromo inh, GLS inhibitor)
Cc1ccc(Nc2cc(C(=O)NC3CCCC3)c3ccccc3n2)cc1C	none
Fc1ccccc1Nc1n[nH]c(=S)s1	BAZ2B inh 50.1µM, G9a inh 2.82µM, JMJD2A Tudor 2.82µM, HP1b chromo inh 44.7µM
CN1CCCN(S(=O)(=O)c2cccc(Cl)c2Cl)CC1	G9a inh 44.7µM
Cc1ccc(-c2nc3ccccc3c(=O)n2O)cc1	BAZ2B inh inconclusive, G9a inh 31.6µM, JMJD2A Tudor 35.5µM
COc1ccccc1N1CCN(/N=C\c2ccccc2)CC1	BAZ2B inh inconclusive
CCOC(=O)CSc1nc2c(sc(=S)n2-c2ccccc2OC)c(=O)n1-c1ccccc1OC	none
CCCC[C@]12Cc3cc(OC)c(OC)cc3C(O1)C1=C(O2)C(=O)c2ccccc2C1=O	BAZ2B inh 7.1µM (no result: G9a inh, JMJD2A Tudor, HP1b chromo inh, GLS inhibitor)
Cc1ccc(S(=O)(=O)N2CCOCCOCCOCCOCCOCC2)cc1	none
CCc1ccc2c(CN3CCc4ccccc43)cc(=O)oc2c1	G9a inh 35.5µM
COc1ccccc1/C(C)=N/NC(=O)c1nnn(-c2nonc2N)c1C(C)C	JMJD2A Tudor 20µM, GLS inhibitor inconclusive
O=C(COc1ccc(C(=O)c2ccccc2)cc1)Nc1cccnc1	none
CC(=O)c1c(C)c(C)c2n1CCn1c(C)ccc1-2	BAZ2B inh inconclusive, G9a inh 6.31µM, JMJD2A Tudor inconclusive
Cc1ccc(C(=O)N/C(=C\c2ccc(-c3cccc([N+](=O)[O-])c3)o2)C(=O)NCCCN(C)C)cc1	G9a inh 50µM
Cc1ccc(SCC(=O)NNC(=O)CNC(=O)c2ccccc2F)cc1	none (no result: BAZ2B inh, G9a inh)
Cc1c(Cl)cccc1NS(=O)(=O)c1ccc(NS(=O)(=O)c2ccc3c(c2)OCCO3)cc1	G9a inh inconclusive
C[C@H](NC(=O)c1nc[nH]c1C(=O)NC1CCNCC1)C(=O)OC(C)(C)C	BAZ2B inh 50.1µM, G9a inh inconclusive
Cc1cc(C)c(Cn2cnc3nc4c(cc3c2=O)CCCC4)c(C)c1	none
COc1ccccc1/C=C/C(=O)N1CCN(S(=O)(=O)c2cccs2)CC1	none (no result: BAZ2B inh, G9a inh)
COc1ccccc1NC(=O)CSc1nc(N)c(C#N)cc1C#N	BAZ2B inh inconclusive, G9a inh 50µM
O=C(COc1ccc(-c2nnco2)cc1)NCc1ccccc1Cl	none
Cc1cc(C)n(-c2nc(Nc3ccccc3)nc(-n3nc(C)cc3C)n2)n1	BAZ2B inh 79µM, G9a inh inconclusive, JMJD2A Tudor inconclusive
CCCCC(CC(O)COCC(C)C)C(=O)NNC(=S)Nc1ccccc1 (stereo not drawn)	G9a inh 8.9µM
Cc1ccc2cccc(S(=O)(=O)Nc3ccc4c(c3)OCO4)c2n1	BAZ2B inh 50.1µM, G9a inh inconclusive, JMJD2A Tudor inconclusive

Compound activity deposited in PubChem BioAssay by National Center for Advancing Translational Sciences (NCATS).
